This passage reports outcome and AC50 results from PubChem BioAssay (EPA / NIEHS).

Records with an inconclusive call do not appear. Activity calls are given as the source filed them. The calls were made as follows, unless noted: active = hit-call score of the fitted dose curve at least 0.9, where 1 is the maximum; inconclusive = response in the unintended direction; inactive = score below 0.9.

In assay [1] the target is Bile acid receptor (Homo sapiens) (UniProt Q96RI1). Description: ATG_FXR_TRANS: Attagene TRANS-FACTORIAL HepG2 Assay for Farnesoid X Receptor (FXR) (AID 2282979).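 Also: hits raise reporter mRNA above DMSO so AC50 marks FXR activation.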 Particulars: HepG2 Attagene TRANS FXR-GAL4 reporter transcription. A digest of the protocol: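 Reporter transcripts from transfected HepG2 cells were measured 24 h after dosing, using RT-PCR with capillary electrophoresis of 6-FAM-labelled fragments. The read-out reflects activity of exogenous FXR-Gal4 chimera on GAL4-UAS units, with induction relative to DMSO.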
Sequence of Bile acid receptor (Homo sapiens) (Q96RI1 whole entry, looked up, the tested form may be a part): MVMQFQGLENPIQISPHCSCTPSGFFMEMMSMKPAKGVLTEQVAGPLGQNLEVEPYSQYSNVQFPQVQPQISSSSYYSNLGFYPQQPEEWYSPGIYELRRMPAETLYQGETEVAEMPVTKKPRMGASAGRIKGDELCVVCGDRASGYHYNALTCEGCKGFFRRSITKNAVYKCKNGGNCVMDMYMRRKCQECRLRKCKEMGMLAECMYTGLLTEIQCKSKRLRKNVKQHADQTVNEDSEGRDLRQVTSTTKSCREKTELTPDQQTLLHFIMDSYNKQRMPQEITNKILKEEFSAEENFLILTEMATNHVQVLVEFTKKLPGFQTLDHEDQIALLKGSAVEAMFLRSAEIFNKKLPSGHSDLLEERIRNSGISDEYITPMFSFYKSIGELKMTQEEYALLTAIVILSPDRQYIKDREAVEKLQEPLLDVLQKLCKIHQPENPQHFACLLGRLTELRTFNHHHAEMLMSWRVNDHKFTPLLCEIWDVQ

For assay [2], the target named is Oxysterols receptor LXR-beta (Homo sapiens) (UniProt P55055). Description: ATG_LXRb_TRANS: Attagene TRANS-FACTORIAL HepG2 Assay for human Liver X Receptor beta (LXRb) (AID 2282981). The following applies: HepG2 Attagene TRANS GAL4-LXRb reporter, mRNA. The gist of the method: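 Liver-derived HepG2 cells transfected with Gal4-responsive reporters were dosed for 24 h. Activation was scored as rise in reporter mRNA, by RT-PCR and capillary electrophoresis, above DMSO baseline.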
Sequence of Oxysterols receptor LXR-beta (Homo sapiens) (P55055 whole entry, looked up, the tested form may be a part): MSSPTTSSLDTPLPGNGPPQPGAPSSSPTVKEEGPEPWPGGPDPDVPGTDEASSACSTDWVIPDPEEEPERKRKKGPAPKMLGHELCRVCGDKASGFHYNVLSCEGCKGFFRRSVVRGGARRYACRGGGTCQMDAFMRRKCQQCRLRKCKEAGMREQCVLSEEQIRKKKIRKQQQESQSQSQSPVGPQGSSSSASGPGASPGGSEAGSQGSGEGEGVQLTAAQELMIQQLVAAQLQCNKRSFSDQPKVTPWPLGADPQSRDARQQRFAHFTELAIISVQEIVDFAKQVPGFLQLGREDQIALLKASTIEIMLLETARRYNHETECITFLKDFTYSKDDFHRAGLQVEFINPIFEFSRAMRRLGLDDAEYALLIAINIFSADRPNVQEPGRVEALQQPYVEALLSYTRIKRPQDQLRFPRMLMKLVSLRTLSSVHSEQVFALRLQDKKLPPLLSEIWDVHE

The target in assay [3] is Transcriptional activator Myb (Homo sapiens) (UniProt P10242). Put plainly: ATG_Myb_CIS: Attagene CIS-FACTORIAL HepG2 Assay for human Myeloblastosis (Myb) Proto-Oncogene Transcription Factor (AID 2282986; active = hit-call score of the fitted dose curve at least 0.9, where 1 is the maximum; inactive = score below 0.9). Particulars: HepG2 Attagene CIS-FACTORIAL Myb reporter transcription; actives raise or lower the signal. A digest of the protocol: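 Steps: transfect HepG2 with cis-regulated reporter units; dose with chemical for 24 h; isolate RNA, reverse-transcribe, PCR-amplify and FAM-label reporter sequences; digest with HpaI; resolve by capillary electrophoresis. Activity fitted in both directions relative to DMSO.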
Sequence of Transcriptional activator Myb (Homo sapiens) (P10242 whole entry, looked up): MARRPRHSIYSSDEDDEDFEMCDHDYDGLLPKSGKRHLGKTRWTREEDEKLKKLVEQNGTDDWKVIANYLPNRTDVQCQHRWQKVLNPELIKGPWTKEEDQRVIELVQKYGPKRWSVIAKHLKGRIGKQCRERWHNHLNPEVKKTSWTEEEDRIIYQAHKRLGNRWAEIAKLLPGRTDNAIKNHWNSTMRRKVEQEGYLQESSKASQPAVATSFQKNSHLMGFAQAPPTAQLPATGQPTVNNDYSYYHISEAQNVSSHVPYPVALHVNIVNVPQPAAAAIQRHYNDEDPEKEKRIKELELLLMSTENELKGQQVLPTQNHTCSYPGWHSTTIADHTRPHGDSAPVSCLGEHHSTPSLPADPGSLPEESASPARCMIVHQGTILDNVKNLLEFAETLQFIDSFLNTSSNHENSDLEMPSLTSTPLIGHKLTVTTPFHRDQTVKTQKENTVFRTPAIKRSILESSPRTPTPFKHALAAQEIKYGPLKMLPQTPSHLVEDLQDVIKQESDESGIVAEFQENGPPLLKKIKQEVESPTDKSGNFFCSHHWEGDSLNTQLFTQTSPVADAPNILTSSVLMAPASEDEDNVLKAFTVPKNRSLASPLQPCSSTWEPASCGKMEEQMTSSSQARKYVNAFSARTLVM

The target in assay [4] is Nuclear respiratory factor 1 (Homo sapiens) (UniProt Q16656). Put plainly: ATG_NRF1_CIS: Attagene CIS-FACTORIAL HepG2 Assay for human Nuclear Respiratory Factor 1 (NRF1) Orphan Gene (AID 2282987; active = hit-call score of the fitted dose curve at least 0.9, where 1 is the maximum; inactive = score below 0.9). The following applies: HepG2 NRF1 cis-element reporter, Attagene multiplex; actives raise or lower the signal. The gist of the method: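 Fluorescence intensity of labelled reporter cDNA fragments, resolved by capillary electrophoresis, served as readout for NRF1 cis-element activity. Transiently transfected HepG2 cells were dosed for 24 hours; activity in either direction was fitted against DMSO negative control.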
Sequence of Nuclear respiratory factor 1 (Homo sapiens) (Q16656 whole entry, looked up, the tested form may be a part): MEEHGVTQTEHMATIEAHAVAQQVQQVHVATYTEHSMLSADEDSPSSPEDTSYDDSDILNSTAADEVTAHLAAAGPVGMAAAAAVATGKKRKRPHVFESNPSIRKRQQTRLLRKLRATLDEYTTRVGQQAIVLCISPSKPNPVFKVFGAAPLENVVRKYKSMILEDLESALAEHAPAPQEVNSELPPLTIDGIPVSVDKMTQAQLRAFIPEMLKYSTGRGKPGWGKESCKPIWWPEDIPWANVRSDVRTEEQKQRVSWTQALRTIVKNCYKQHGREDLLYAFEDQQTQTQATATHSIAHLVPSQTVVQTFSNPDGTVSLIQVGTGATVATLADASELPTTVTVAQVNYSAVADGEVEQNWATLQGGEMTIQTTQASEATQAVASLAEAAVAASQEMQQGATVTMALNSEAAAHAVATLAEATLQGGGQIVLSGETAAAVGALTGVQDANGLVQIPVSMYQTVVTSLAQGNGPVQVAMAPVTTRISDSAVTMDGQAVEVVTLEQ

The target in assay [5] is Hepatocyte nuclear factor 4-alpha (Homo sapiens) (UniProt P41235). Put plainly: ATG_HNF4a_TRANS: Attagene TRANS-FACTORIAL HepG2 Assay for human Hepatocyte Nuclear Factor 4 alpha (HNF4a) (AID 2282982). Particulars: HepG2 HNF4a transactivation reporter, mRNA readout. A digest of the protocol: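 Using HepG2 liver cells transfected with GAL4-UAS reporter units, chemical-induced mRNA increases were assessed after 24 hours. Fluorescent RT-PCR fragments were separated by capillary electrophoresis and compared with DMSO negative controls.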
Sequence of Hepatocyte nuclear factor 4-alpha (Homo sapiens) (P41235 whole entry, looked up, the tested form may be a part): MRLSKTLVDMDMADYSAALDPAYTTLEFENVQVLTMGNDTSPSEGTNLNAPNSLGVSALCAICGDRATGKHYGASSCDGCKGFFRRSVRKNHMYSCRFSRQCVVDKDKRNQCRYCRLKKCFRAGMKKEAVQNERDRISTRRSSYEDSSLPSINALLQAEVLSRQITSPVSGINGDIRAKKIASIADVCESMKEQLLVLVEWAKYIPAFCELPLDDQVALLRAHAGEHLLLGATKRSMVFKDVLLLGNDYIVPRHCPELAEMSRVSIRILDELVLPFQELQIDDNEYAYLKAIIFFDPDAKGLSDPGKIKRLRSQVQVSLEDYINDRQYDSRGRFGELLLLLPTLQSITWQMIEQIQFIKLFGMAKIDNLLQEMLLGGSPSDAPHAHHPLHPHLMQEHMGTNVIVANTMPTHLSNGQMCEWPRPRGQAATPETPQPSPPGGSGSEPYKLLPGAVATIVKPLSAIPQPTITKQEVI

Assay [6] in a line: ATG_M_06_TRANS: Attagene TRANS-FACTORIAL HepG2 Assay for M06 Transcription Factor (Internal Marker) (AID 2282983).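 Also: reporter transcript level by RT-PCR then capillary electrophoresis fluorescence.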 The following applies: HepG2 Attagene TRANS M06 internal marker reporter. A digest of the protocol: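 Background-control reporter readout: after 24 h chemical exposure of transiently transfected HepG2 (GAL4-UAS reporter units), mRNA quantified by RT-PCR with fluorescent labeling and capillary electrophoresis. Gain-of-signal fitting against DMSO baseline.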

Assay [7] is described as follows: ATG_M_32_TRANS: Attagene TRANS-FACTORIAL HepG2 Assay for M32 Transcription Factor (Internal Marker) (AID 2282984).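 Also: transcript level of a background control reporter unit measured by RT-PCR and capillary electrophoresis.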 Particulars: HepG2 Attagene TRANS M32 internal marker reporter. A digest of the protocol: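 Fluorescence-detected mRNA induction, HepG2 liver cells, 24 h after dosing. Multiple GAL4-UAS reporter units introduced by transient transfection; background-control endpoint analysed for gain of signal against DMSO.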

Assay [8] concerns the target Nuclear receptor subfamily 4 group A member 2 (Homo sapiens) (UniProt P43354). Put plainly: ATG_NURR1_TRANS: Attagene TRANS-FACTORIAL HepG2 Assay for human Nuclear Receptor Related Protein 1 (NURR1) (AID 2282985). Particulars: HepG2 Attagene TRANS reporter, mRNA readout. A digest of the protocol: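 Chimeric NR-Gal4 proteins were expressed in human HepG2 cells bearing GAL4-UAS reporter units, and induced reporter mRNA was quantified 24 h post-dosing by RT-PCR and capillary electrophoresis.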

The target of assay [9] is Oxysterols receptor LXR-alpha (Homo sapiens) (UniProt Q13133). Put plainly: ATG_LXRa_TRANS: Attagene TRANS-FACTORIAL HepG2 Assay for human Liver X Receptor alpha (LXRa) (AID 2282980). The following applies: HepG2 Attagene TRANS reporter, LXRa transactivation. The gist of the method: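 Chemical-induced reporter mRNA measured by RT-PCR with fluorescent labelling and capillary electrophoresis after 24 h dosing of transiently transfected HepG2 cells expressing exogenous NR-Gal4 chimeras; increases scored against DMSO baseline.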
Sequence of Oxysterols receptor LXR-alpha (Homo sapiens) (Q13133 whole entry, looked up, the tested form may be a part): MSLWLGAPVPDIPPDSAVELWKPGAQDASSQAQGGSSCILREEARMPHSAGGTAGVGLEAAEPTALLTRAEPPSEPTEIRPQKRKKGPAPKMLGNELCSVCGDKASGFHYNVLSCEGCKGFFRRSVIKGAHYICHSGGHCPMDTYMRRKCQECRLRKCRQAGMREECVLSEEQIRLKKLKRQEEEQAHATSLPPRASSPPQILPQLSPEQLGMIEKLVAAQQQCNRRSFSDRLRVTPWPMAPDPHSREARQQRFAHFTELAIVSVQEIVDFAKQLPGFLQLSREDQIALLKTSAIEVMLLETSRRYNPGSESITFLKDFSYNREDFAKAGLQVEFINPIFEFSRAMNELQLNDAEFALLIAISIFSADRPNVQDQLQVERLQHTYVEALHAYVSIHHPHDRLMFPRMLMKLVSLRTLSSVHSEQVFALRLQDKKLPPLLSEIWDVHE

Sequence of Nuclear receptor subfamily 4 group A member 2 (Homo sapiens) (P43354 whole entry, looked up, the tested form may be a part): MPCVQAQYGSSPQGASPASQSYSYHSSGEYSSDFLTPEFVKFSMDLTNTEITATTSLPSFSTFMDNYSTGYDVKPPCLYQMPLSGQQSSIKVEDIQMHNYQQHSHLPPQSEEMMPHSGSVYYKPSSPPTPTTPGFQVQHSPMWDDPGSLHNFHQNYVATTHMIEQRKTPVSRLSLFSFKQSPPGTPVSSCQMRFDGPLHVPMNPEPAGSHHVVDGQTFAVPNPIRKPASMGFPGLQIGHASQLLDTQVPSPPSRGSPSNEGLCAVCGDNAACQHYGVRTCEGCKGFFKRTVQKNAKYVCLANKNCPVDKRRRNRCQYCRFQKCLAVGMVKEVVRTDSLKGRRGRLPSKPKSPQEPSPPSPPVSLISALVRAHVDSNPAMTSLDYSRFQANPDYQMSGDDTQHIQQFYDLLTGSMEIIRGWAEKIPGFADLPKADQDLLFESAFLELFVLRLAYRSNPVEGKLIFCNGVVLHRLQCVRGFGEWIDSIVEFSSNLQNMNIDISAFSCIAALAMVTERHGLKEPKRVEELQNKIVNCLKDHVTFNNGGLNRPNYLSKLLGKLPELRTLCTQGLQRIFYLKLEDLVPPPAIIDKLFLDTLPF

`C=COCCCC`: the outcome in [1], in assay [2], in [3] and in [4] was inactive.
As to `O=Cc1ccc(CO)o1`, the compound was classed as inactive in assay [1], in [5], in assay [6], in assay [7], in assay [8] and in assay [3]. In assay [4], the compound was called inactive.
In the case of `CCCCCCCCCCC=CC#N`, the compound was called inactive in assay [1], in assay [9], in assay [7], in [8], in assay [3] and in [4].
Take `CCc1c(C(=O)O)c(=O)cnn1-c1ccc(Cl)cc1`: the compound was classed as inactive in assay [1], in [7], in assay [8], in assay [3] and in assay [4].
Regarding `Cc1oncc1C(=O)Nc1ccc(C(F)(F)F)cc1`, the outcome in [1], in [2], in [6], in assay [7], in assay [8] and in [3] was inactive. Moreover, the call in [4] was inactive.
Turning to `CCOC(=O)NNc1nncc2ccccc12`, the result in assay [1], in assay [5], in assay [6], in [7], in [3] and in assay [4] was inactive.
On to `C1=CCCC1`, for which the result in assay [1], in assay [6], in assay [7], in [3] and in assay [4] was inactive.
Turning to `COCC(C)N` (stereo not drawn), the compound was called inactive in [1], in [9], in assay [6], in assay [7], in assay [8] and in assay [3]. Also, the result in [4] was inactive.
As for `CC(C)(C)c1ccc(OC(=O)c2ccccc2O)cc1`, the compound was classed as inactive in [1], in [2], in assay [5], in assay [6], in [8] and in assay [3]. For the same compound, the result in assay [4] was inactive.
As to `C=C(C)C(=O)OCC(C)C`, the result in [1], in [5], in [3] and in assay [4] was inactive.
For the compound `CC(C)COC(=O)C=Cc1ccccc1`, the result in assay [1], in assay [9], in [2], in [6], in assay [8] and in assay [4] was inactive.
Take `CC(=O)Oc1ccc(C(C)=O)cc1`: the compound was called inactive in assay [1], in assay [2], in assay [7], in assay [8], in [3] and in assay [4].
With `Nc1ccc(-c2ccc(F)cc2)cc1`, the compound was called inactive in assay [1], in [5], in assay [7], in assay [3] and in [4].
In the case of `CC(C)(C)C(=O)C=Cc1ccc(Cl)cc1`, the call in assay [1], in [2], in assay [7], in assay [8], in assay [3] and in assay [4] was inactive. For the same compound, in assay [9], the AC50 – broadly, the concentration giving half of the maximal activity seen – is 26.1 µM (active).
`NC(=O)c1ccccc1O`: the compound was classed as inactive in [1], in assay [2], in assay [5], in [6] and in [4].
With `O=C(C(Cl)Cl)N1CCOC12CCCCC2`, the compound was classed as inactive in assay [1], in [2], in assay [5], in assay [7], in assay [3] and in assay [4].
For `CCN(CCO)c1cccc(C)c1`, the result in [1], in [7], in assay [8], in assay [3] and in [4] was inactive.
For `Cc1ccc(OC(=O)CC(C)C)cc1`, the result in assay [1], in assay [2], in assay [5], in [6], in assay [7] and in [8] was inactive. Further, the outcome in assay [3] and in assay [4] was inactive.
For `O=C1C=CC(=O)O1`, the outcome in [1], in assay [9], in assay [5], in assay [6], in assay [7] and in assay [3] was inactive. Moreover, in [4], the compound was called inactive.
`O=C1CCCCCN1SSN1CCCCCC1=O`: the compound was classed as inactive in assay [1], in assay [2], in assay [6], in [7], in assay [8] and in [3]. The result in [4] was inactive.
In the case of `O=C(Cl)c1cc(C(=O)Cl)cc(C(=O)Cl)c1`, the compound was called inactive in [1], in assay [6], in assay [7], in [3] and in assay [4].
With `CCCCCCC(O)CO` (stereo not drawn), the outcome in assay [1], in [9], in assay [6], in [8], in assay [3] and in assay [4] was inactive.
For the compound `CCCCCCCCc1ccc(Nc2ccc(CCCCCCCC)cc2)cc1`, the result in [1], in assay [9], in assay [5], in [7], in [8] and in [3] was inactive. Further, the compound was classed as inactive in assay [4].
For `NC(=O)N=NC(N)=O`, the call in assay [1], in [2], in assay [5], in assay [8], in assay [3] and in [4] was inactive.
As for `CCOC(=O)CC`, the call in assay [1], in [2], in [6], in [7], in assay [3] and in assay [4] was inactive.
`CCC(Cc1ccccc1)(C(=O)c1ccc(N2CCOCC2)cc1)N(C)C` (stereo not drawn): the compound was classed as inactive in assay [1], in assay [7] and in [3]. Moreover, the AC50 is 23.3 µM (active) in assay [9], 27.5 µM (active) in assay [2], 41 µM (active) in assay [8] and 30.3 µM (active) in assay [4].
On to `CCCCC(CC)CCC(CC(C)C)OS(=O)(=O)O` (stereo not drawn), for which the compound was called inactive in assay [1], in assay [2], in [6], in [7], in [8] and in assay [4].
